# From the supplement of paper PMC6555819
# Tested on: RXRa DBDmut IVT, anti-RXR (DBD mutation: RXRa K156A/R161A, NR concentration 90 nM)
# Assay: PBM binding z-score (relative to random genomic background probes); higher = stronger binding; sequences stand for … in GC…GCGATTGACAGCGTAGAATGAAGG
# In short: (§1)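 Custom Agilent 4×180K protein-binding microarrays carried double-stranded probes. Their 34-nt variable regions held direct-repeat seeds, single-nucleotide variants, half-site ablations and random human genomic background sequences. Arrays were incubated 1 h with ligand-free nuclear receptor dimers in PBS pH 7.4, 2% milk, 0.02% Triton X-100, 1 mM DTT, 0.2 mg/mL BSA and 0.4 mg/ml salmon testes DNA. Antibodies against each partner (one per run) detected binding, and scanned fluorescence was regression-normalized. Binding z-scores use random background probes as reference.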
row,Sequence,PBM binding z-score
1,TGTCAAAGTTCAAAGGTAAAGTAAGTATCCACAC,4.16
2,CGAACTAGCTCAGAACAGGACAGTGAAGGATGAT,0.021
3,GATACAGGGTCAGCTAGAGGCAAGAGTATGGAAA,0.963
4,GGAACGAGGGCATTCGAGTTAATAGCATGGCGAT,2.83
5,TGTGCTAGGTCAACGATGGTCAGCTAATCTGCTA,0.342
6,ATACCAAGGTGATCGTGAGGTGGTTGATACTAAC,-0.212
7,CCTTACGGGTCACGAGGTTATAACACGACGAGCG,1.5
8,CCTAGCAGGCCAATCTCGGTCACTCAAGGCTTGA,0.398
9,ACTAGCACGCCAAGTTTGGGTCACTCAAACAAAG,-0.276
10,TCATAAAGGTAAATGCTAGGTGAAAGTCCGATCT,1.87
11,CGAACGAGGGCATGAGTAGATAGCAAATGCCGAT,2.03
12,TCCTATAGGTAAACAGGTGAAAGTCCGTAAGTTA,1.06
13,CCTATTAGTTGACCATAAGGGCAACGGAAGCTCG,0.278
14,TAGCCTACGTCATGGGCCAGTATACCACGCGAAC,-0.76
15,TCTGCTAGGTCAACTATGGTCAGCTAATCTGCTA,1.45
16,TCTTGTAGATCACTAGAGGTTAAGAAAGTGCGCT,0.477
17,TCTAGTTGGTCAAAGGTCACAGACTCGAAATGCG,1.36
18,CGACCTAGGTCAGAACAGGACAGTGAAGGATGAT,0.773
19,CCGGCTGGGGCATAAGGTTACCATAAGCCAGCCC,-1.59
20,CCTACTGGGCCAAAGGTTATTGATTCCAATGCTC,0.31

row,Sequence,PBM binding z-score
1,TAGCCTAGGTCATTCTGGGGCCAGTATAGAAAGC,1.87
2,GCGAATGGGGCATCAGCAGGTTACCATAACTTAA,0.119
3,CCCGAAAGGTCGTGCTCAGGTGAGTATACCAAAC,2.2
4,ACTTACGGGTCAACGAGGTTGTAGCACGCGTATA,2.44
5,ATCTCCAGGTAAAAGTTCAGTGAATCCCGAGGAT,0.595
6,TGAATGAGGTTAAAGACCAGGGAACGTGGCGTCG,0.895
7,GCTAGCAGGCCATTTGGCTCACTCAATGACGGGC,0.0311
8,TCATATCGGTAAATGCTAGGTGAAAGTCCGATCT,1.14
9,AATACAGGGTCATCGTAGGACAGAGTACGCACAG,3.38
10,CCTACTGGGCCATTCAGAGGTCATTCATCATATG,0.971
11,GTACCAAGGTGAATAGGTGGTTGATGAGTAGGCG,-0.536
12,GCTCGGAGGACAAGTTCAGAGCTTTGTCCGTAGA,1.73
13,TGTCAAAGTTCAAAGGTAACGTAGGTATCCACAC,4.14
14,GATACAGTGTCAGCTAGAGGCCAGAGTATGGAAA,-0.492
15,GATACAGGGTCTGCTAGAGGCCAGAGTATGGAAA,-0.877
16,TTACCAAGGTGAGCTGAGGCCGTTGATCCAACTC,-0.748
17,ACTATTAGTTGAGACGAGGGCAACCGATAGGTTG,0.5
18,TCTTGTAGATGAAGCAGGTTAAGAAAGCCTGAGT,0.667
19,AGTCAAAGTTCATGTAGGTAACGTAAGATATGCT,4.74

# Tested on: RXRa homodimer (NR concentration 180 nM)
# Assay: as above
# In short: as §1
row,Sequence,PBM binding z-score
1,TGTCAAAGTTCAAAGGTAAAGTAAGTATCCACAC,7
2,CGAACTAGCTCAGAACAGGACAGTGAAGGATGAT,-0.191
3,GATACAGGGTCAGCTAGAGGCAAGAGTATGGAAA,4.52
4,GGAACGAGGGCATTCGAGTTAATAGCATGGCGAT,1.09
5,TGTGCTAGGTCAACGATGGTCAGCTAATCTGCTA,2.45
6,ATACCAAGGTGATCGTGAGGTGGTTGATACTAAC,0.48
7,CCTTACGGGTCACGAGGTTATAACACGACGAGCG,6.99
8,CCTAGCAGGCCAATCTCGGTCACTCAAGGCTTGA,-0.123
9,ACTAGCACGCCAAGTTTGGGTCACTCAAACAAAG,0.756
10,TCATAAAGGTAAATGCTAGGTGAAAGTCCGATCT,1.05
11,CGAACGAGGGCATGAGTAGATAGCAAATGCCGAT,0.713
12,TCCTATAGGTAAACAGGTGAAAGTCCGTAAGTTA,0.667
13,CCTATTAGTTGACCATAAGGGCAACGGAAGCTCG,0.632
14,TAGCCTACGTCATGGGCCAGTATACCACGCGAAC,-0.0748
15,TCTGCTAGGTCAACTATGGTCAGCTAATCTGCTA,3.13
16,TCTTGTAGATCACTAGAGGTTAAGAAAGTGCGCT,1.6
17,TCTAGTTGGTCAAAGGTCACAGACTCGAAATGCG,8.58
18,CGACCTAGGTCAGAACAGGACAGTGAAGGATGAT,2.21
19,CCGGCTGGGGCATAAGGTTACCATAAGCCAGCCC,0.983
20,CCTACTGGGCCAAAGGTTATTGATTCCAATGCTC,2.12

row,Sequence,PBM binding z-score
1,TAGCCTAGGTCATTCTGGGGCCAGTATAGAAAGC,2.52
2,GCGAATGGGGCATCAGCAGGTTACCATAACTTAA,0.257
3,CCCGAAAGGTCGTGCTCAGGTGAGTATACCAAAC,4.95
4,ACTTACGGGTCAACGAGGTTGTAGCACGCGTATA,5.59
5,ATCTCCAGGTAAAAGTTCAGTGAATCCCGAGGAT,1.94
6,TGAATGAGGTTAAAGACCAGGGAACGTGGCGTCG,2.95
7,GCTAGCAGGCCATTTGGCTCACTCAATGACGGGC,-0.355
8,TCATATCGGTAAATGCTAGGTGAAAGTCCGATCT,0.375
9,AATACAGGGTCATCGTAGGACAGAGTACGCACAG,6.61
10,CCTACTGGGCCATTCAGAGGTCATTCATCATATG,3.37
11,GTACCAAGGTGAATAGGTGGTTGATGAGTAGGCG,0.63
12,GCTCGGAGGACAAGTTCAGAGCTTTGTCCGTAGA,0.198
13,TGTCAAAGTTCAAAGGTAACGTAGGTATCCACAC,7.19
14,GATACAGTGTCAGCTAGAGGCCAGAGTATGGAAA,0.242
15,GATACAGGGTCTGCTAGAGGCCAGAGTATGGAAA,-0.0451
16,TTACCAAGGTGAGCTGAGGCCGTTGATCCAACTC,-0.163
17,ACTATTAGTTGAGACGAGGGCAACCGATAGGTTG,0.75
18,TCTTGTAGATGAAGCAGGTTAAGAAAGCCTGAGT,0.257
19,AGTCAAAGTTCATGTAGGTAACGTAAGATATGCT,4.45
